# Screens: PubChem, several laboratories
# M18AAP inhibitor: blocks P. falciparum M18 aspartyl aminopeptidase | recombinant PfM18AAP, H-Glu-NHMec fluorogenic cleavage | inhibition, % at 7.35 µM | hit rate 1.2% among 290,000 | AID 1822;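 active = inhibition above the campaign mean inhibition over all tested compounds plus 3 SD, cut at about 28% in these data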;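 also: 0% = plate median of test compound wells and 100% = 2 mM ZnCl2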
# UHRF1 binding: blocks human UHRF1 binding to methylated DNA | UHRF1 binding to methylated oligo, TR-FRET | inhibition, % at 4.4 µM | hit rate 0.75% among 370,000 | AID 687016 | Q96T88; in the data active = inhibition above about 21%;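 also: UHRF1 SRA domain binding a hemimethylated CpG hairpin DNA probe; 0% = median of test compound wells and 100% = reference inhibitor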
# PRMT1 FP inh: blocks human protein arginine methyltransferase 1. Q99873. recombinant PRMT1, activity-based probe fluorescence polarization. inhibition, % at 2.79 µM. hit rate 1.3% among 370,000. AID 652257;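 active = inhibition above about 21% made by adding two undisclosed values, limit read from the data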
# PfG6PD inh: PfG6PD (Plasmodium falciparum) enzyme inhibition; PfGluPho enzyme, NADPH resazurin-diaphorase fluorescence; inhibition, % at 20 µM; hit rate 0.78% among 350,000; AID 504690;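 active = inhibition reaching at least a set limit at 20 µM in the primary screen, cut at about 59% in these data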;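 also: 0% = DMSO wells with substrate and 100% = DMSO wells lacking glucose-6-phosphate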
# MBD2 inh: inhibitors of human MBD2 binding to methylated oligonucleotide | TR-FRET | inhibition, % at 4.4 µM | hit rate 0.31% among 370,000; in the data active = inhibition above about 13%
# Target sequence (Q9UBB5 whole entry, looked up): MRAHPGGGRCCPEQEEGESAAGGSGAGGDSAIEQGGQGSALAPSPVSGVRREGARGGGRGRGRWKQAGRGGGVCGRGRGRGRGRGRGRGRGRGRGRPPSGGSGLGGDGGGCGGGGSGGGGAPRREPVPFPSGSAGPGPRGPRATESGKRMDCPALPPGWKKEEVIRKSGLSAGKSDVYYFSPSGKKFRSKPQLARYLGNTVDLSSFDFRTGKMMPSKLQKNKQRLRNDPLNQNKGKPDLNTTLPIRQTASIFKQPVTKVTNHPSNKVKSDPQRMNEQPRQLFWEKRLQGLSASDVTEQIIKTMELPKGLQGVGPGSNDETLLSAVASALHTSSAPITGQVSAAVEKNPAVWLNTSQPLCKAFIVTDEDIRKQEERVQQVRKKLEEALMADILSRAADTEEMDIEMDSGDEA
# PfGluPho conf: PfG6PD inhibition, single-dose confirmed; shares compounds with PfG6PD inh; hit rate 34% among 2,400; inhibition, % at 20 µM; recombinant PfGluPho, NADPH-diaphorase-resazurin fluorescence; AID 504753;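 active = inhibition of at least 50% at 20 µM in any single replicate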;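 also: 0% = DMSO with substrate and 100% = DMSO lacking glucose-6-phosphate substrate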
# Diaph ctr 10uM: counter-screen for P. falciparum G6PD inhibitors: diaphorase inhibitors, oxidizers; hit rate 39% among 820; shares compounds with PfG6PD inh; diaphorase-coupled resazurin reduction, fluorescence, NADPH 10 uM; inhibition, % at 20 µM;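 active = average inhibition reaching 50% or more with the compound at 20 µM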;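 also: resorufin red fluorescence formed as diaphorase reduces resazurin using NADPH; 0% = DMSO with enzyme and 100% = DMSO without enzyme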
# Diaphorase 30uM: counter-screen for P. falciparum G6PD inhibitors: diaphorase inhibitors, oxidizers | shares compounds with PfG6PD inh | Diaphorase/resazurin coupled assay, resorufin fluorescence, 30 uM NADPH | inhibition, % at 20 µM | hit rate 29% among 820 | AID 504863;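 active = inhibition averaging 50% or more, tested at 20 µM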;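 also: 0% = DMSO with enzyme and 100% = DMSO wells lacking diaphorase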
# Active calls of the source: *; x = no result given. The list is not random: actives were taken first. Their share in the collection is about 3.3%.
SMILES,M18AAP inhibitor,UHRF1 binding,PRMT1 FP inh,PfG6PD inh,MBD2 inh,PfGluPho conf,others
COC(=O)C[C@H]1CC[C@H]2[C@@H](COc3ccc(NC(=O)Nc4ccccc4)cc3C(=O)N2C)O1,x,1,1,x,-5,x,
C/C=C\C=C/C(=O)Nc1cccc(C2=NOC3(C2)C[C@@H](C(N)=O)N(C(=O)COc2ccc(Cl)cc2)C3)c1 (stereo partly drawn),x,14,12,49,6,x,
C/C(Cn1nnc([N+](=O)[O-])n1)=N\NC(=O)c1cccc(Cl)c1,-6,-6,-5,68*,3,59*,Diaph ctr 10uM=27;Diaphorase 30uM=26
c1cc2c3c(cccc3c1)-c1cnccc1-2,x,-13,-2,65*,-3,32,
O=C(NC(=S)Nc1ccc(-c2ccc(CO)o2)cc1)c1cccs1,4,x,x,81*,x,5,
Cc1ccc(S(=O)(=O)Nc2ccccc2C=Nc2cccc(C)c2C)cc1,5,-2,-2,33,-3,x,
COC(=O)[C@]12C[C@H](CC(=O)NCc3ccc(C)o3)C(=O)N(CCC3=CCCCC3)C1=C[C@H](COCc1ccccc1)O[C@@H]2C,x,0,2,x,-2,x,
CCc1ccc(NC(=O)NNC(=O)c2cc3ccccc3cc2O)cc1,15,4,-3,-8,0,x,
COC(=O)C1=C(C)N(Cc2cccc(C(F)(F)F)c2)C(=NCc2ccc3c(c2)OCO3)NC1c1cccc(Cl)c1 (stereo not drawn),x,-1,3,x,4,x,
Cc1onc(-c2ccccc2)c1C(=O)N/N=C/c1ccccc1OC(C)C,2,-1,-5,117*,-2,85*,Diaph ctr 10uM=76*;Diaphorase 30uM=50*
O=S(=O)(Nc1cc(C(F)(F)F)ccc1N1CCOCC1)c1ccccc1,4,-1,1,-2,3,x,
Cc1ccc(C(=O)NN2C(=O)C3C4C=CC(C4)[C@@H]3C2=O)cc1 (stereo partly drawn),-1,1,5,-6,-5,x,
CC(=C/C(=O)O)/C(=C/c1ccccc1)C(=O)O,-5,3,-1,-17,2,x,
CCn1c(SCC(=O)c2cc(C)n(-c3ccc(C(=O)OC)cc3)c2C)nnc1-c1cccnc1,6,1,2,90*,-2,37,
CCOC(=O)Cc1cc(=O)n2[nH]c(C(C)(C)C)cc2n1,-1,-2,0,78*,-7,76*,Diaph ctr 10uM=64*;Diaphorase 30uM=46
COCCCNC(=O)c1ccc(Cn2c(=O)c3ccccc3n(Cc3ccc(Br)cc3)c2=O)cc1,x,1,1,x,0,x,
COc1ccc(Nc2ccc3c(c2)=NC2(CCCCC2)[N+]=3[O-])cc1,12,-13,8,78*,-24,14,
C[C@@H]1CN([C@@H](C)CO)C(=O)CCCn2cc(nn2)CO[C@H]1CN(C)C(=O)Nc1ccc2c(c1)OCO2,x,0,3,x,3,x,
Cc1ccc(NC(=O)C2Cc3ccccc3CN2C(=O)c2ccccc2)cc1Cl (stereo not drawn),7,11,2,94*,5,32,
COc1ccc(NC(=O)CN(c2ccccc2)S(=O)(=O)c2ccccc2)c(OC)c1,-5,2,3,3,-3,x,
COc1ccccc1-c1nc(C(=O)NCC2CCCO2)cc2c1[nH]c1ccccc12 (stereo not drawn),-6,x,x,64*,x,17,
CCCCCCCCCCCCCCCC[N+](C)(C)CCN(Cc1ccc(OC)cc1)c1ncccn1,x,x,x,64*,x,14,
O=[N+]([O-])c1ccc(C=Nc2cccc3ccccc23)s1,3,x,x,71*,x,18,
O=S1(=O)CCOCC(CO)N1Cc1cccc(Br)c1 (stereo not drawn),x,1,8,x,1,x,
COc1cc(C(=O)O/N=C2\C=CC(=O)C(C)=C2)cc(OC)c1OC,-3,-5,-1,68*,-7,49*,Diaph ctr 10uM=89*;Diaphorase 30uM=90*
CC(C)C(C)NC(=O)CSc1nc2scc(-c3ccco3)c2c(=O)n1-c1ccccc1 (stereo not drawn),-11,-2,5,21,-1,x,
CCC(C)c1ccccc1OCCn1ccnc1 (stereo not drawn),0,-2,0,70*,0,56*,Diaph ctr 10uM=35;Diaphorase 30uM=31
COc1cc(/C=C/C(=O)c2ccc([N+](=O)[O-])o2)ccc1O,x,-2,2,77*,1,60*,Diaph ctr 10uM=40;Diaphorase 30uM=35
CC(=O)Nc1ccc(C(=O)Nc2nc(-c3cccnc3)cs2)cc1,22,1,15,60*,-7,2,
COC(=O)C1=C(C)N(C)C(=NCc2cccc(C(F)(F)F)c2)NC1c1ccccc1C(F)(F)F (stereo not drawn),x,1,-3,x,-2,x,
